Tests used:
Assay in all cases: DAPPL (digital affinity profiling via proximity ligation, sequencing); 10 mM Tris-HCl pH 7.5, 50 mM NaCl, 1 mM DTT, 4% glycerol, room temperature, 30 min; GST-TFs on glutathione beads, 16-mer random dsDNA library, 0.1% formaldehyde crosslink after washing; high values mean tight binding
Settings in all cases: protein: recombinant; tags: N-terminal GST; dsDNA, one strand shown
ERF = biological target: T1, ERF (Homo sapiens, UniProt P50548 1-548)
T1 sequence: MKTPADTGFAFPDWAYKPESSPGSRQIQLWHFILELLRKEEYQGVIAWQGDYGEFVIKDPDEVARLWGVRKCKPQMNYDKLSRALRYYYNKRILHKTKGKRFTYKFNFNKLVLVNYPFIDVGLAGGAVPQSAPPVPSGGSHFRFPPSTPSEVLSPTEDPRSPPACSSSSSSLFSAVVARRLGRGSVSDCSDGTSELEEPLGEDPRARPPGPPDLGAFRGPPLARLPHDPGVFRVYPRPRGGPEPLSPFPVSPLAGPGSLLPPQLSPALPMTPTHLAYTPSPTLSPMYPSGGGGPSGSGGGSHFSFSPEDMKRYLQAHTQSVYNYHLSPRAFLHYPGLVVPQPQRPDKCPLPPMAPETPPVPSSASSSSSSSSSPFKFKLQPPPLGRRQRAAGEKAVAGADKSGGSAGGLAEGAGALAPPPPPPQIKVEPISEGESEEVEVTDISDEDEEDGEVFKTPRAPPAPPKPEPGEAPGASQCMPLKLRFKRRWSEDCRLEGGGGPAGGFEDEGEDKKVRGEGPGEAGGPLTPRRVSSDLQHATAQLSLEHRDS
How it was run: (§1)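 Each value of binding signal is a hexamer's read frequency for a factor divided by the same hexamer's frequency in the tag-only sample. Barcoded, bead-captured GST fusions of human transcription factors made in yeast were pooled with that sample and incubated with 200 nmole of a random double-stranded 16-mer DNA library in Tris/NaCl/DTT/glycerol buffer at room temperature for 30 min. Washing, 0.1% formaldehyde crosslinking, proximity ligation, PCR and Illumina NextSeq500 sequencing followed.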

ETV3L = biological target: T2, ETV3L (Homo sapiens, UniProt Q6ZN32 1-361)
T2 sequence: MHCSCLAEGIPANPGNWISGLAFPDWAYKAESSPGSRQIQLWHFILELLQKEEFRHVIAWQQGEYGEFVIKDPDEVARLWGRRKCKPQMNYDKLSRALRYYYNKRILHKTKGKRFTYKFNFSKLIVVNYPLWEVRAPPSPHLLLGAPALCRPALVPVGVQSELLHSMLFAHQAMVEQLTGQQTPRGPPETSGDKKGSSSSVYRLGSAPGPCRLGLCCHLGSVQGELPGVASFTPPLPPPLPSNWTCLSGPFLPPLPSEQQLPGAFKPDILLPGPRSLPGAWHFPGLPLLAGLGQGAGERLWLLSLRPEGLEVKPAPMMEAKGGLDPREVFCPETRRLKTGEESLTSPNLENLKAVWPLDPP
How it was run: as §1

SPDEF = biological target: T3, SPDEF (Homo sapiens, UniProt O95238 1-335)
T3 sequence: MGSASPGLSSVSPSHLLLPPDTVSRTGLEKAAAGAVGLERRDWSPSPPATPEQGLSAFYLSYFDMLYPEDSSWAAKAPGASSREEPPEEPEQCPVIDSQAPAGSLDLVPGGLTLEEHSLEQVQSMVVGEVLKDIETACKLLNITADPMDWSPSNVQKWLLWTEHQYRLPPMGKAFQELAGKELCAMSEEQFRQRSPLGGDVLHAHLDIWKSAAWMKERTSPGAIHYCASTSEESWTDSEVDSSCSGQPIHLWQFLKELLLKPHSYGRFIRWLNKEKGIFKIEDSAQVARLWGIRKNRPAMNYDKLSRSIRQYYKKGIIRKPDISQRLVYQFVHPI
How it was run: as §1

ETV7 = biological target: T4, ETV7 (Homo sapiens, UniProt Q9Y603 1-341)
T4 sequence: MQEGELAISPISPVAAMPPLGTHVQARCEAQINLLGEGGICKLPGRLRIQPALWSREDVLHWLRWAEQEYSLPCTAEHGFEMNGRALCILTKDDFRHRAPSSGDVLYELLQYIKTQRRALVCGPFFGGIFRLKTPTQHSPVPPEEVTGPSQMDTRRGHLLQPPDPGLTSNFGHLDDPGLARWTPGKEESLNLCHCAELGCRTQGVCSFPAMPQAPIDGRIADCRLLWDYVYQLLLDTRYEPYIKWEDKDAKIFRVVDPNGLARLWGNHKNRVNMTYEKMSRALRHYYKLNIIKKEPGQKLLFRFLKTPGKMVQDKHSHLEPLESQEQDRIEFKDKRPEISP
How it was run: as §1

ELF5 = biological target: T5, ELF5 (Homo sapiens, UniProt Q9UKW6-2 1-255)
T5 sequence: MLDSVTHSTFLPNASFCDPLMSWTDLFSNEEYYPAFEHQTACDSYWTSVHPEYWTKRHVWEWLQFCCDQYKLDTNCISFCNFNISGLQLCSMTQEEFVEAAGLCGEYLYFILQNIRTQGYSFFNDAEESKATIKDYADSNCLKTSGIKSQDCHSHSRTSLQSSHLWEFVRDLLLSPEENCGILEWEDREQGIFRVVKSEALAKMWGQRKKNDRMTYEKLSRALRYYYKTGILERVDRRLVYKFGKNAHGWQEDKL
How it was run: as §1

ETV3 = biological target: T6, ETV3 (Homo sapiens, UniProt P41162-2 1-143)
T6 sequence: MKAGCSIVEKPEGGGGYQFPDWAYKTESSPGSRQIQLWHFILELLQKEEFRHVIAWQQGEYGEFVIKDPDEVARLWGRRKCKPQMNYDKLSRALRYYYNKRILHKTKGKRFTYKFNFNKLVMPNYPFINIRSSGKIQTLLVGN
How it was run: as §1

ETV6 = ETV6 (Homo sapiens, UniProt P41212 1-452)
How it was run: as §1

ETS2 = biological target: T7, ETS2 (Homo sapiens, UniProt P15036 1-469)
T7 sequence: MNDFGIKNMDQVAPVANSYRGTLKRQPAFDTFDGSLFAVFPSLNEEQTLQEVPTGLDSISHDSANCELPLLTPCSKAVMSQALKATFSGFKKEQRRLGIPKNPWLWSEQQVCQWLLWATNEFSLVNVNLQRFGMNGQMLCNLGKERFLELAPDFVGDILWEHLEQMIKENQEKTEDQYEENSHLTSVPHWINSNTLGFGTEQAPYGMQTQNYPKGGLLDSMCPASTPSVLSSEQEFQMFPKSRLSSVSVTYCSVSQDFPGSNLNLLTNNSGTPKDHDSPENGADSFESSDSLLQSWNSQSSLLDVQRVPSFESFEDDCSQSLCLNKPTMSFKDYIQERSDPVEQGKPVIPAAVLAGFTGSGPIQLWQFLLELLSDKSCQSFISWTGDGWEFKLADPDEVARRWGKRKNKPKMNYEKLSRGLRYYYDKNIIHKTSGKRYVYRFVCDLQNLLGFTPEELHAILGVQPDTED
How it was run: as §1

ETV6, sequence (P41212 whole entry): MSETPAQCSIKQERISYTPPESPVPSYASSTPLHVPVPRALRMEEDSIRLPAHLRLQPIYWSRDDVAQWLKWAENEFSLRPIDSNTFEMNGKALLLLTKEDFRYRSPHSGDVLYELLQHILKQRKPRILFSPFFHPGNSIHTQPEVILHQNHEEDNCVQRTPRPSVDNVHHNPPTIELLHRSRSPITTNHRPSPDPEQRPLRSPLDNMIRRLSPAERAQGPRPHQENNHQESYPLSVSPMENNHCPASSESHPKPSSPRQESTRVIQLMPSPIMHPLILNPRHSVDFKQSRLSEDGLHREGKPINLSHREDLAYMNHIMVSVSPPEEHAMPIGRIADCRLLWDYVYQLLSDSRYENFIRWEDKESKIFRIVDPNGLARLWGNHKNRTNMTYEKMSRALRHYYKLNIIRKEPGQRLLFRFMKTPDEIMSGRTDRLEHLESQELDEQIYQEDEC

Sequence | binding signal (ERF) | binding signal (ETV3L) | binding signal (SPDEF) | binding signal (ETV7) | binding signal (ELF5) | binding signal (ETV3) | binding signal (ETV6) | binding signal (ETS2)
TAGTAA | 1.09 fold enrichment (6-mer frequency, TF over GST control) | 1.04 fold enrichment (6-mer frequency, TF over GST control) | 1.02 fold enrichment (6-mer frequency, TF over GST control) | 1.16 fold enrichment (6-mer frequency, TF over GST control) | 1.04 fold enrichment (6-mer frequency, TF over GST control) | 1.06 fold enrichment (6-mer frequency, TF over GST control) | 1.07 fold enrichment (6-mer frequency, TF over GST control) | 
GTATGG | 1.25 fold enrichment (6-mer frequency, TF over GST control) | 1.03 fold enrichment (6-mer frequency, TF over GST control) |  | 1.02 fold enrichment (6-mer frequency, TF over GST control) | 1.03 fold enrichment (6-mer frequency, TF over GST control) |  | 1.01 fold enrichment (6-mer frequency, TF over GST control) | 1.01 fold enrichment (6-mer frequency, TF over GST control)
TAGGTC | 1.01 fold enrichment (6-mer frequency, TF over GST control) | 1.02 fold enrichment (6-mer frequency, TF over GST control) | 1.05 fold enrichment (6-mer frequency, TF over GST control) | 1.11 fold enrichment (6-mer frequency, TF over GST control) | 1.02 fold enrichment (6-mer frequency, TF over GST control) | 1.04 fold enrichment (6-mer frequency, TF over GST control) |  | 
TCCCAG | 1.05 fold enrichment (6-mer frequency, TF over GST control) | 1.08 fold enrichment (6-mer frequency, TF over GST control) | 1.07 fold enrichment (6-mer frequency, TF over GST control) | 1.16 fold enrichment (6-mer frequency, TF over GST control) | 1.12 fold enrichment (6-mer frequency, TF over GST control) | 1.07 fold enrichment (6-mer frequency, TF over GST control) |  | 
ATCGCA | 1.06 fold enrichment (6-mer frequency, TF over GST control) | 1 fold enrichment (6-mer frequency, TF over GST control) |  | 1.03 fold enrichment (6-mer frequency, TF over GST control) |  | 1.03 fold enrichment (6-mer frequency, TF over GST control) |  | 1.02 fold enrichment (6-mer frequency, TF over GST control)
TTGGCT | 1.18 fold enrichment (6-mer frequency, TF over GST control) | 1.13 fold enrichment (6-mer frequency, TF over GST control) | 1.11 fold enrichment (6-mer frequency, TF over GST control) | 1.07 fold enrichment (6-mer frequency, TF over GST control) |  | 1.06 fold enrichment (6-mer frequency, TF over GST control) | 1.13 fold enrichment (6-mer frequency, TF over GST control) | 
TCTGGG | 1.16 fold enrichment (6-mer frequency, TF over GST control) | 1.11 fold enrichment (6-mer frequency, TF over GST control) | 1.07 fold enrichment (6-mer frequency, TF over GST control) | 1.07 fold enrichment (6-mer frequency, TF over GST control) | 1.08 fold enrichment (6-mer frequency, TF over GST control) | 1.09 fold enrichment (6-mer frequency, TF over GST control) | 1.14 fold enrichment (6-mer frequency, TF over GST control) | 
CCGAAG | 1.16 fold enrichment (6-mer frequency, TF over GST control) | 1.02 fold enrichment (6-mer frequency, TF over GST control) |  |  |  | 1.02 fold enrichment (6-mer frequency, TF over GST control) |  | 1.08 fold enrichment (6-mer frequency, TF over GST control)
ACGCAC | 1.13 fold enrichment (6-mer frequency, TF over GST control) | 1.01 fold enrichment (6-mer frequency, TF over GST control) |  | 1.03 fold enrichment (6-mer frequency, TF over GST control) | 1.03 fold enrichment (6-mer frequency, TF over GST control) | 1.13 fold enrichment (6-mer frequency, TF over GST control) | 1.02 fold enrichment (6-mer frequency, TF over GST control) | 1.09 fold enrichment (6-mer frequency, TF over GST control)
ATCGTT | 1.01 fold enrichment (6-mer frequency, TF over GST control) | 1.11 fold enrichment (6-mer frequency, TF over GST control) |  |  |  | 1 fold enrichment (6-mer frequency, TF over GST control) | 1.06 fold enrichment (6-mer frequency, TF over GST control) | 1.06 fold enrichment (6-mer frequency, TF over GST control)
GCACTG | 1.04 fold enrichment (6-mer frequency, TF over GST control) | 1.07 fold enrichment (6-mer frequency, TF over GST control) |  | 1.11 fold enrichment (6-mer frequency, TF over GST control) |  | 1.12 fold enrichment (6-mer frequency, TF over GST control) | 1.09 fold enrichment (6-mer frequency, TF over GST control) | 1.07 fold enrichment (6-mer frequency, TF over GST control)
CGATCA | 1.09 fold enrichment (6-mer frequency, TF over GST control) | 1.1 fold enrichment (6-mer frequency, TF over GST control) |  | 1.08 fold enrichment (6-mer frequency, TF over GST control) |  | 1.1 fold enrichment (6-mer frequency, TF over GST control) | 1.05 fold enrichment (6-mer frequency, TF over GST control) | 1.19 fold enrichment (6-mer frequency, TF over GST control)
